Screening data from PubChem.
Compounds with a hit are over-represented: about 19% of the library has one in this group of screens.
Giardia kill = Giardia lamblia killing. Giardia lamblia trophozoite viability. 340,000 compounds, 0.15% hits. AID 540267. activity change, % at 7.66 µM, hits read low; in the data active = activity change below about -80%; inconclusive = between about -30% and that limit;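 note: parasites exposed to compound for two days anaerobically before the ATP read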
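Trophozoite viability was measured as ATP-dependent luminescence, read 15-30 min after reagent addition. Before that, parasites at 100 cells/well were exposed to compounds for 48 h, anaerobically, at 37 deg C.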
ELG1 DNA repair = ELG1-dependent DNA repair inhibition | HEK293T ELG1-luciferase reporter, luminescence, 16 h; DNA damage induced by 5-fluorouridine | Potency, µM (series often up to 46.1 µM), inactives show top-dose activity change, negative = inhibition, most hits filed as inhibitors | 330,000 compounds, 2.3% hits; note: potency is the fitted concentration of half-maximal effect; nearly all actives have a fitted effect of over 55% in size
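HEK293T cells expressing luciferase-tagged ELG1 (2,000/well) received 5-Fluorouridine plus compound or DMSO for 16 hr at 37 °C. Luciferase was read by ONE-Glo luminescence after 30 min at room temperature.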
DT40 TDP1 no CPT = qHTS for Inhibitors of human tyrosyl-DNA phosphodiesterase 1 (TDP1): qHTS in cells in absence of CPT. DT40 Tdp1-/- hTDP1 cells, no CPT, ATP luminescence, 48 h. Potency, µM (top dose mostly 46.2 µM), for the others: at the top dose activity change, negative = growth inhibition, actives largely listed as inhibitors. 420,000 compounds, 15% hits; note: potency is the fitted concentration of half-maximal effect; nearly all actives have a fitted effect of over 55% in size
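Chicken DT40 Tdp1-/- cells stably complemented with human TDP1 were seeded at 400 cells/well with DMSO in place of 20 nM camptothecin. After compound pinning, cells grew at least 48 hr at 37 °C; viability read by CellTiter-Glo luminescence.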
TDP1 block = blocks human tyrosyl-DNA phosphodiesterase 1; recombinant TDP1, AlphaScreen DNA substrate cleavage; AID 485290; 350,000 compounds, 0.28% hits; Potency, µM (highest dose often 130 µM), without a hit: at the highest dose activity change, negative = inhibition, hits mostly inhibitors; note: potency is the fitted concentration of half-maximal effect; nearly all actives have a fitted effect of over 40% in size
Target sequence (Q9NUW8 whole entry, looked up): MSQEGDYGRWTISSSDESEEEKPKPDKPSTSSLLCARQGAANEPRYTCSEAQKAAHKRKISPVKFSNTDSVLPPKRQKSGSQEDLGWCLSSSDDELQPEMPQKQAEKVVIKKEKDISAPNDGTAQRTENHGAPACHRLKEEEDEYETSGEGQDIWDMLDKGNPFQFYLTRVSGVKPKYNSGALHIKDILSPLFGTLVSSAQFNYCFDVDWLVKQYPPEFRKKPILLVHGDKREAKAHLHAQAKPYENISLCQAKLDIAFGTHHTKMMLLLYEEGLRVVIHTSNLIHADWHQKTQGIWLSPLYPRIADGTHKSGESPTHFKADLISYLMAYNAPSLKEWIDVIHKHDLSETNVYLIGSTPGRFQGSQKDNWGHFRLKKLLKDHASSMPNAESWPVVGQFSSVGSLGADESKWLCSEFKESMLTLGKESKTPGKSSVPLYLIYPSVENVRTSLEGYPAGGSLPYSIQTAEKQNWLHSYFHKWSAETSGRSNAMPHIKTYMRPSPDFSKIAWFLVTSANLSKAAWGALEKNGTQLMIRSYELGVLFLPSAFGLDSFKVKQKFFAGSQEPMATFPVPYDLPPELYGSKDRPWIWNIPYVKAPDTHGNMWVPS
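Recombinant E. coli-expressed Tdp1 (1 nM) preincubated with compound 15 min at RT, then 5'-biotin/3'-phosphotyrosine-FITC DNA substrate (15 nM) added for 5 min. AlphaScreen beads (10 ug/ml) added, 10 min RT; tyrosine-FITC cleavage read as signal loss.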
TDP1 cell CPT = growth inhibition of DT40 Tdp1-/-;hTDP1 cells with camptothecin (screen for TDP1 inhibitors); chicken DT40 Tdp1-/-;hTDP1 cells + 20 nM CPT, ATP luminescence, 48 h; Potency, µM (top dose mostly 46.2 µM), inactives show at the highest dose activity change, negative = growth inhibition, hits mostly inhibitors; 420,000 compounds, 12% hits; AID 686979; note: potency is the fitted concentration of half-maximal effect; nearly all actives have a fitted effect of over 55% in size
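Chicken DT40 Tdp1-/- cells stably complemented with human TDP1 were seeded at 400 cells/well in medium containing 20 nM camptothecin, exposed to pin-transferred compounds, and grown at 37 °C for at least 48 hr. Viability was read as ATP luminescence.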
IL-1B inflam inh = inflammasome signaling inhibition, IL-1 beta readout. THP-1 LPS/ATP IL-1B secretion, AlphaLISA, 16 h; hits give low values. activity change, % at 57.5 µM. 360,000 compounds, 4.7% hits. AID 743279; in the data active = activity change below about -50%; inconclusive = mostly about -30% to -49%
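THP-1 cells pretreated 1 hr with compounds (up to 57.5 uM final), then stimulated with LPS (250 ng/mL final) plus ATP (1.25 mM final); secreted IL-1B measured by AlphaLISA after 16 hr, decreased signal indicating inhibition.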
Numbers without * were called inactive; ? = inconclusive; / = not tested or not shown; ! = a repeat was not active; [ ] = dose if it differs, or a comment. Unless noted, calls come from the whole dose curve; as a rule, active = well fitted curve in the direction sought with a large enough effect; inconclusive = small, poorly fitted or top-dose-only effect, or another doubt; inactive = no such curve, though single readings can be large; an effect the other way counts as inactive or inconclusive. % is set by controls: 0 for no effect and ±100 for the full control effect.

SMILES	Giardia kill	ELG1 DNA repair	DT40 TDP1 no CPT	TDP1 block	TDP1 cell CPT	IL-1B inflam inh
CCc1ccccc1NC(=O)CSc1nnc(CC)c(CC)n1	/	/	-17.0%	2.6%	-16.8%	/
CCC(C(=O)NCc1cccc(C)c1)n1nc(C)c2c(C)n(-c3ccccc3)nc2c1=O (centres undefined)	8.7	-15.9%	?	4.4%	?	2.9
COc1ccc(CCNc2oc(Cc3cccc4ccccc34)nc2C#N)cc1OC	6.8	16.4µM*	?	-6.2%	?	?
CCc1ccc(S(=O)(=O)N(C(=O)c2ccncc2)c2ccc(OC(=O)c3ccncc3)cc2)cc1	-17.8	?	?	0.0%	?	-61.4*
CC(Cl)C(=O)c1ccc2c(c1)CCN2C(=O)C1CC1 (centres undefined)	17.1	?	?	0.0%	?	-62.7*
C[C@@H](CN=[N+]=[N-])CN1CC[C@H](C(C)(C)C)CCC1=O	-20.3	-10.6%	12.6µM*!	/	11.2µM*!	3.9
COC(=O)C[C@H]1C=C[C@@H](NC(=O)c2ccncc2)[C@@H](CO)O1	/	/	4.7%	/	8.0%	9.6
CC(NC(=O)c1ccco1)c1nc(-c2ccccc2)no1 (centres undefined)	-4.4	-16.5%	-27.4%	-4.7%	-11.2%	-4.8
Cc1nc2sccn2c1CN1CCC2(CC1)CC2C(=O)Nc1ccc2c(c1)OCO2 (centres undefined)	/	/	?	/	-2.5%[9.04 µM]	/
COc1ccc(-c2cc(OC(=O)c3ccc(F)cc3)c3c(C)oc(C)c3c(=O)c2)cc1OC	/	/	?	-2.5%	18.4µM*	/
O=C(/C=C1\OCc2cc(OCc3ccccc3)ccc21)OCc1ccccc1	/	/	?	/	?	-8.1
COc1ccc(/C=N/NS(=O)(=O)c2ccc(F)cc2)cc1CN1CCSCC1	-12.4	-13.2%	-20.1%	7.1%[56.1 µM]	?	23.8
CC1=Nn2c(nnc2-c2ccccc2Cl)SC1	-1.7	12.3%	7.4%	7.7%	12.7%	4.5
CCOC(=O)C1CCCCN1C(=O)c1ccc2nc(Cc3ccc(OC)cc3)oc2c1 (centres undefined)	7.2	-5.9%	?	4.6%	?	24.0
CCOc1ccc(S(=O)(=O)N(CC(=O)Nc2cccnc2)c2ccccc2)cc1	/	/	16.4µM*	/	?	/
CC(C)(C)NC(=O)NC(=O)CN1CCN(c2ncc(C(F)(F)F)cc2Cl)CC1	5.6	7.31µM*	18.4µM*	3.6%	?	7.0
Cc1ccc(S(=O)(=O)/C=C/c2ccccc2)cc1	-1.2	6.8%	-10.7%	1.1%	0.2%	-75.5*
O=C(C1=C[C@@H](c2ccc(Br)cc2)C[C@@H](OCCCCO)O1)N1CCN(Cc2ccc3c(c2)OCO3)CC1	-6.8	0.0%	?	1.3%	?	?
COC(=O)Nc1nc2ccc(C(=O)c3ccc(F)cc3)cc2[nH]1	/	/	/	5.8%	/	/
O=C1CN(N=Cc2ccco2)C(=O)N1	7.2	/	-3.9%	/	17.1%	-16.1
O=C(OCC(=O)N1CCN(c2ccccc2)CC1)C1CCCN1S(=O)(=O)c1ccc(Cl)cc1 (centres undefined)	-5.0	13.1%	20.6µM*	1.6%	?	6.5
Cc1ccc(S(=O)(=O)Nc2nc(CN3CCOCC3)nc3sc(C(=O)O)c(C)c23)cc1	/	/	-2.6%	/	0.2%	0.8
CCOC(=O)c1c(NC(=O)c2ccccc2Br)sc2c1CCc1ccccc1-2	37.7	-26.1%	18.4µM*	/	?	6.0
Cc1ccc(C(=O)Nc2cccc(OCc3cc(=O)n4c5c(sc4n3)CCCC5)c2)cc1	/	/	-14.7%	3.8%	-15.8%	/
CCc1ccc(O)c(N=Cc2cccc(C)c2O)c1	9.8	2.4%	20.6µM*	2.8%	20.6µM*	22.3
SMILES	Giardia kill	ELG1 DNA repair	DT40 TDP1 no CPT	TDP1 block	TDP1 cell CPT	IL-1B inflam inh
CC(O)c1nc2ccccc2n1CCCc1ccccc1 (centres undefined)	9.2	8.3%	-24.8%	3.5%	18.4µM*	-7.6
Cc1sc(NC(=O)c2cc(-c3ccccc3)nc3ccccc23)c(C(N)=O)c1C	22.3	5.8µM*	18.4µM*	0.6%	14.6µM*	-25.1
COCCCNC(=O)NC(CCC(C)C)c1c(-n2cccc2)sc2c1CCN(C)C2 (centres undefined)	/	/	?	9.9%	?	/
Fc1ccc(CN2CC[C@H]3C=CCc4cccc(c43)C2)cc1	?	11.5%	?	5.2%	?	24.3
Cc1c(CC(=O)NCc2ccccc2)c(=O)oc2c(C)c(O)ccc12	/	/	13µM*	2.5%	13µM*	/
Cc1nnc(N2CCN(C(=O)Nc3cccc(C(F)(F)F)c3)CC2)c2nn(-c3ccccc3)c(C)c12	/	/	?	5.8%	?	/
c1ccc(-c2cn(CC3CCCCC3)nn2)cc1	?	?	12.6µM*!	/	?	-21.9
CC(=O)Nc1ccc(NC(=O)C(Cc2ccccc2)N2Cc3ccccc3C2=O)cc1 (centres undefined)	/	/	-9.1%	7.5%	-10.4%	/
COCCNC(=O)c1cc(C(=O)CC(C)C)c[nH]1	20.1	4.5%	1.7%	-5.4%	2.2%	-3.7
CC(O)(c1cccc(F)c1)c1nc(-c2ccncc2)cs1 (centres undefined)	/	/	18.4µM*	/	14.6µM*	15.4
Cc1cccc(OCC(O)CN2CCOCC2)c1 (centres undefined)	3.6	12.8%	4.6%	/	2.8%	-14.7
CC(O)(c1cccc(F)c1)c1nc(-c2cccc(C(F)(F)F)c2)cs1 (centres undefined)	/	/	?	/	29.1µM*	-18.7
CCC/C(C#Cc1cc(OC)cc(OC)c1)=C1/c2ccccc2C(=O)N1c1ccccc1	3.1	19.1%	?	0.6%	25.9µM*	0.0
O=C(O)c1c(Cl)c(Cl)c(Cl)c(Cl)c1-c1c2cc(I)c(=O)c(I)c-2oc2c(I)c(O)c(I)cc12	/	/	15µM*	28.5%	?	/
CCN(c1ccccc1)C1SC(=O)N(c2ccccc2)C1=O (centres undefined)	9.1	/	-4.7%	/	0.7%	/
NS(=O)(=O)c1ccc(N2N=C(c3ccccc3)CC2c2ccc(F)cc2)cc1 (centres undefined)	-14.7	?	?	-2.8%	?	-61.2*
Cc1ccc(SC[C@H](C)CN2CC[C@H](O)CCC2=O)cc1	/	/	-4.4%	/	-13.5%	/
Cc1ccc(C)c(N2CCN(S(=O)(=O)c3ccc(C4CCCCC4)cc3)CC2)c1	/	/	/	3.2%	/	/
CCOC(=O)/C(C#N)=C/c1c(N2CCN(c3ccccc3)CC2)nc2c(C)cccn2c1=O	0.9	-15.7%	-25.8%	/	?	104.8
CC(NC(=O)Cc1ccccc1[N+](=O)[O-])c1ccccc1 (centres undefined)	/	0.9%	/	3.4%	/	/
Cc1ncc(-c2ccc(F)cc2)c(C2CCCN(Cc3cccc(O)c3)C2)n1 (centres undefined)	/	/	20.6µM*	/	?	/
COc1cccc(-c2nc(-c3ccc4c(c3)NC(=O)CO4)cs2)c1	17.3	?	5.17µM*	0.0%	8.2µM*	?
COc1ccc(CN(Cc2ccccc2)S(=O)(=O)c2ccccc2)cc1COc1ccc(NC(C)=O)cc1	/	/	/	0.5%	/	/
